Test results from PubChem BioAssay (Tox21).
Records with an inconclusive call do not appear. Calls of active or inactive are those of the source. Unless noted, calls follow the shape of the dose curve; as a rule, active = well fitted curve in the direction sought with a large enough effect in the repeat runs; inconclusive = weak or mixed curves; inactive = no such curve, though single readings can be large; an effect the other way counts as inactive or inconclusive.

Assays:
[1] = qHTS assay for small molecule agonists of the p53 signaling pathway (AID 651631; calls by dose curve; also: nearly all actives have a fitted effect of over 15% in size; also: potency is read from the fitted curve at half-maximal effect)
Summary of the method: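 Testing took place in human colorectal HCT-116 cells with stable p53RE-driven beta-lactamase. After 16 h of compound exposure at 37 °C, a FRET substrate was added and fluorescence recorded 2 h later.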

[2] = qHTS assay for small molecule agonists of the p53 signaling pathway - cell viability (AID 651633; calls by dose curve; also: series mostly up to about 83 µM; nearly all actives have a fitted effect of over 30% in size)
Summary of the method: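 Viability counter-read: CellTiter-Glo luminescence (30 min, room temperature) in the same p53RE-bla plates. These plates had been exposed to compounds for 16 h at 37 C.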

[3] = qHTS assay for small molecules that induce genotoxicity in human embryonic kidney cells expressing luciferase-tagged ATAD5 - cell viability (AID 651634; calls by dose curve; also: nearly all actives have a fitted effect of over 25% in size; also: potency is read from the fitted curve at half-maximal effect)
Summary of the method: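 HEK293T cells expressing luciferase-tagged ATAD5 were exposed to compound or DMSO for 15.5 hr at 37C, 5% CO2. Viability was then read as live-cell protease activity by CellTiter-Fluor fluorescence after 30 min at 37C.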

[4] = qHTS assay for small molecule disruptors of the mitochondrial membrane potential - cell viability (AID 720634; calls by dose curve;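 also: human HepG2 liver cancer cells; series mostly up to about 83 µM; nearly all actives have a fitted effect of over 20% in size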)
Summary of the method: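 HepG2 cells seeded overnight at 37 C, then exposed to compound or DMSO for 1 hr at 37 C, 5% CO2. m-MPI dye added, then CellTiter-Glo for 30 min at room temperature; viability read as ATP luminescence.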

[5] = qHTS assay for small molecule disruptors of the mitochondrial membrane potential (AID 720635); also: potency is read from the fitted curve at half-maximal effect
Summary of the method: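 Mitochondrial membrane potential tracked with Mito-MPS dye, red aggregates (ex 540/em 590 nm) against green monomers (ex 490/em 535 nm). Compound treatment 1 hr at 37C, dye 30 min in HepG2.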

[6] = qHTS assay to test for compound auto fluorescence at 535 nm (green) in HepG2 cells (AID 720675)
[7] = qHTS assay to test for compound auto fluorescence at 460 nm (blue) in HEK293 cells (AID 720678)
Summary of the method: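 Measured: blue fluorescence (Ex 405/Em 460 nm) of compound-treated HEK293 cells, incubated overnight at 37C with 5% CO2 and scaled to triamterene equivalents.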

[8] = qHTS assay to test for compound auto fluorescence at 590 nm (red) in HEK293 cells (AID 720679)
Summary of the method: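 Using HEK293 cells at 2,000 per well, the screen added 23 nL of each compound after cell attachment and incubated overnight (37C, 5% CO2). The plate reader then captured red-label fluorescence, Ex/Em 540/590nm.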

[9] = qHTS assay to test for compound auto fluorescence at 535 nm (green) in HEK293 cells (AID 720680)
[10] = qHTS assay to test for compound auto fluorescence at 460 nm (blue) in HEK293 cell free culture (AID 720681)
Summary of the method: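 Blue fluorescence (Ex 405/Em 460 nm, triamterene-equivalent) was read immediately after pin transfer of compound or DMSO into medium (DMEM, 10% FBS) without cells.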

[11] = qHTS assay to test for compound auto fluorescence at 535 nm (green) in HEK293 cell free culture (AID 720682)
Summary of the method: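 DMEM + 10% FBS, cell-free; cpd or DMSO pinned in; Ex485/Em535 read; output as fluorescein-equivalent signal.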

[12] = qHTS assay to test for compound auto fluorescence at 590 nm (red) in HEK293 cell free culture (AID 720683)
Summary of the method: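 Red-channel autofluorescence of compounds in culture medium (DMEM, 10% FBS), no cells, measured at 540/590 nm. Rose Bengal sodium is the reference fluorophore for equivalence.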

[13] = qHTS assay to test for compound auto fluorescence at 590 nm (red) in HepG2 cell free culture (AID 720684)
Summary of the method: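 Plate contents were MEM with 10% FBS plus test compound or DMSO, no cells. Fluorescence was recorded with 540 nm excitation and 590 nm emission.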

[14] = qHTS assay to test for compound auto fluorescence at 535 nm (green) in HepG2 cell free culture (AID 720686)
[15] = qHTS assay to test for compound auto fluorescence at 460 nm (blue) in HepG2 cells (AID 720687)
Summary of the method: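 Blue-channel autofluorescence (Ex/Em 405/460 nm, triamterene-equivalent) was measured after 1 hr compound exposure at 37 C, 5% CO2. Cells were HepG2, plated overnight at 37 C in MEM plus 10% FBS.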

[16] = molecular target: Glucocorticoid receptor (Homo sapiens) (UniProt P04150); assay: qHTS assay to identify small molecule agonists of the glucocorticoid receptor (GR) signaling pathway (AID 720691; active = well fitted activation curve with a large enough effect in the signal ratio in the repeat runs, not every such curve was filed as active; the % refers to the signal ratio)
Sequence of Glucocorticoid receptor (Homo sapiens) (P04150 whole entry, looked up): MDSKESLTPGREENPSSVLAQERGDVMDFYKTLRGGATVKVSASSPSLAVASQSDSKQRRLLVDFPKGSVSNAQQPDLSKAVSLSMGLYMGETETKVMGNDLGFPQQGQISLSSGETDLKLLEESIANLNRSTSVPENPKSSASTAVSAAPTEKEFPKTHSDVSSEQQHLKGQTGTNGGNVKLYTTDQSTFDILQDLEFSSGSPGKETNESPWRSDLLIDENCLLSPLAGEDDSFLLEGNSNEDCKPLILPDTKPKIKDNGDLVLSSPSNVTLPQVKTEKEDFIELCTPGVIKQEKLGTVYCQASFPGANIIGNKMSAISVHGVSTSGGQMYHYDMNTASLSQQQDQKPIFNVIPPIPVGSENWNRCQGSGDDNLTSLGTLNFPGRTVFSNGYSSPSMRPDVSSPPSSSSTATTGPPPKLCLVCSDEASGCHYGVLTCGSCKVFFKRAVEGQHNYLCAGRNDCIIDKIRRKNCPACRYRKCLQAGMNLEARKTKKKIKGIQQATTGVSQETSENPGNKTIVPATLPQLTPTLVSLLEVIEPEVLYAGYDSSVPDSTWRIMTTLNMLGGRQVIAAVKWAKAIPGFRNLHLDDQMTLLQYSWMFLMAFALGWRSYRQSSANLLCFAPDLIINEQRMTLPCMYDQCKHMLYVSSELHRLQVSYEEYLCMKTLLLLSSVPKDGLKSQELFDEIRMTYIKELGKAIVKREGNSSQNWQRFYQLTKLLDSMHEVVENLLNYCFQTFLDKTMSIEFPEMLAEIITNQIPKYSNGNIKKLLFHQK
Summary of the method: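 GR-bla HeLa cells (beta-lactamase reporter under glucocorticoid response element) were plated 4 h at 37 C/5% CO2, given compounds in DMSO, and incubated 18 h at 37 C. LiveBLAzer B/G FRET substrate was added for 2 h at room temperature, then fluorescence intensity read.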

[17] = molecular target: Glucocorticoid receptor (Homo sapiens) (UniProt P04150); assay: qHTS assay to identify small molecule antagonists of the glucocorticoid receptor (GR) signaling pathway (AID 720692; active = well fitted inhibition curve with a large enough effect in the signal ratio in the repeat runs, not every such curve was filed as active; the % refers to the signal ratio)
Summary of the method: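 GR-bla HeLa cells (beta-lactamase reporter under glucocorticoid response element) were pre-plated 4 h at 37 C, treated with compounds plus 5 nM dexamethasone (final) for 18 h, then read by LiveBLAzer B/G FRET fluorescence after 2 h.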

[18] = qHTS assay to test for compound auto fluorescence at 590 nm (red) in HepG2 cells (AID 720674)
Summary of the method: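 Red autofluorescence (Ex/Em 540/590 nm, Rose Bengal sodium equivalents) was measured in HepG2 cells, 2,000 per well in MEM plus 10% FBS, plated overnight at 37 C. Readings were taken 1 hr after adding 23 nL compound or DMSO, at 37 C and 5% CO2.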

[19] = qHTS assay to test for compound auto fluorescence at 460 nm (blue) in HepG2 cell free culture (AID 720685)
Summary of the method: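 Compound (23 nL) or DMSO pinned into cell-free MEM with 10% FBS; blue fluorescence read at 405/460 nm excitation/emission, expressed as auto-fluorescence equivalency to triamterene.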
% is scaled to controls: 0 for no effect and ±100 for the full control effect.

CCN(Cc1ccc(Cl)nc1)/C(=C/[N+](=O)[O-])NC
inactive: Potency [1] | Potency [2] | Potency [3] | Potency [4] | Potency [5] | outcome [6] | outcome [7] | outcome [8] | outcome [9] | outcome [10] | outcome [11] | outcome [12] | outcome [13] | outcome [14] | outcome [15] | outcome [16] | Potency [17]

O=[N+]([O-])c1ccc(CBr)cc1
inactive: Potency [1] | Potency [2] | Potency [3] | Potency [4] | outcome [18] | outcome [6] | outcome [7] | outcome [8] | outcome [9] | outcome [10] | outcome [11] | outcome [12] | outcome [13] | outcome [19] | outcome [14] | outcome [15] | outcome [16] | Potency [17]

CCOP(=S)(Oc1cnc(C(C)(C)C)nc1)OC(C)C (stereo not drawn)
inactive: Potency [1] | Potency [2] | Potency [3] | Potency [4] | outcome [18] | outcome [6] | outcome [7] | outcome [8] | outcome [9] | outcome [10] | outcome [11] | outcome [12] | outcome [13] | outcome [19] | outcome [14] | outcome [15] | outcome [16] | Potency [17]

CS(=O)(=O)c1cc(C(F)(F)F)ccc1C(=O)c1cnoc1C1CC1
inactive: Potency [1] | Potency [2] | Potency [3] | Potency [4] | Potency [5] | outcome [18] | outcome [6] | outcome [7] | outcome [8] | outcome [9] | outcome [10] | outcome [11] | outcome [12] | outcome [13] | outcome [19] | outcome [14] | outcome [15] | outcome [16] | Potency [17]

Nc1cc(Cl)ccc1O
inactive: Potency [2] | Potency [4] | outcome [6] | outcome [7] | outcome [8] | outcome [9] | outcome [10] | outcome [11] | outcome [12] | outcome [13] | outcome [19] | outcome [14] | outcome [15] | outcome [16] | Potency [17]
active: Potency [1] 26.4 µM | Potency [3] 23.5 µM | Potency [5] 9.37 µM

COC(=O)COc1ccc(Cl)cc1Cl
inactive: Potency [1] | Potency [2] | Potency [4] | outcome [18] | outcome [6] | outcome [7] | outcome [8] | outcome [9] | outcome [10] | outcome [11] | outcome [12] | outcome [13] | outcome [19] | outcome [14] | outcome [15]

CC(C)NCC(O)c1ccc(N)c(C#N)c1 (stereo not drawn)
inactive: Potency [1] | Potency [2] | Potency [3] | Potency [4] | Potency [5] | outcome [6] | outcome [7] | outcome [8] | outcome [11] | outcome [12] | outcome [13] | outcome [19] | outcome [14] | outcome [15] | outcome [16] | Potency [17]

COc1ccc2c(c1OC)CN1CCc3cc4c(cc3C1C2)OCO4 (stereo not drawn)
inactive: Potency [1] | Potency [2] | Potency [3] | Potency [4] | fluorescence, relative to Rose Bengal [18] 0.552% [at 18.6 µM] | fluorescence, % of fluorescein control [6] -0.0763% [at 18.6 µM] | fluorescence, % of triamterene [7] -0.105% [at 18.6 µM] | fluorescence, % of fluorescent control [8] -0.125% [at 18.6 µM] | fluorescence, % of fluorescein [9] -0.0571% [at 18.6 µM] | fluorescence, % of fluorescent control [10] 0.288% [at 18.6 µM] | activity change [11] -0.0423% [at 18.6 µM] | fluorescence, % of fluorescent control [12] 0.155% [at 18.6 µM] | fluorescence, % of Rose Bengal [13] -0.268% [at 18.6 µM] | fluorescence, % of fluorescein control [14] 0.0175% [at 18.6 µM] | fluorescence, % of fluorescent control [15] 0.229% [at 18.6 µM] | outcome [16] | Potency [17]
